Assay results reported in PubChem BioAssay AID1345085 (National Center for Advancing Translational Sciences (NCATS), 2018).
Results filed as inconclusive are left out. Calls of active or inactive are those of the source. Calls come from the whole dose curve; as a rule, active = well fitted cell-killing curve with a large enough effect; inconclusive = small, poorly fitted or top-dose-only effect, or effect the other way; inactive = no such curve, though single readings can be large or run the other way.

test system: HeLa; assay: Confirmatory qHTS for gynecologic anti-cancer compounds from libraries of approved drugs and bioactive compounds; settings: gynecologic cancer cell panel viability, ATPlite luminescence, 48 h; series mostly up to 57.6 µM; activity change, negative = viability loss: at the top concentration; note: nearly all actives have a fitted effect of over 55% in size
Summary of the method: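 Cells (1,000/well) plated 16 h, then exposed 48 h at 37 °C to 11 concentrations (1:3) from 57.5 uM to 0.977 nM. Viability by ATPlite luminescence after 15 min; IC50 derived, with HEK 293T used for selectivity index.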
% is set by controls: 0 for no effect and ±100 for the full control effect; potency is the fitted concentration of half-maximal effect.

SMILES	Potency	activity change, negative = viability loss
C[C@H]1CCC/C=C/C2C[C@H](O)C[C@H]2[C@H](O)/C=C/C(=O)O1 (stereo partly drawn)	172 nM (active)	–
O=C(O)Cc1ccccc1	–	19.4% (inactive)
CCC(=O)O[C@H]1CC[C@H]2[C@@H]3CCC4=CC(=O)CC[C@]4(C)[C@H]3CC[C@]12C	4320 nM (active)	–
C[C@]12CC[C@H]3[C@@H](CCC4=CC(=O)CC[C@@H]43)[C@@H]1CC[C@@H]2OC(=O)CCc1ccccc1	2730 nM (active)	–
CCNC(=O)C[C@@H]1N=C(c2ccc(Cl)cc2)c2cc(OC)ccc2-n2c(C)nnc21	1530 nM (active)	–
C=C(C)[C@H]1Cc2c(ccc3c2O[C@@H]2COc4cc(OC)c(OC)cc4[C@@H]2C3=O)O1	243 nM (active)	–
C/C=C(/C)C(=O)O[C@H]1C(C)=C2[C@H]([C@@H]1OC(=O)CCCCCCC)[C@@](C)(OC(C)=O)C[C@H](OC(=O)CCC)[C@@]1(O)[C@H]2OC(=O)[C@@]1(C)O	61.1 nM (active)	–
Cc1sc2c(c1C)C(c1ccc(Cl)cc1)=NC(CC(=O)OC(C)(C)C)c1nnc(C)n1-2 (stereo not drawn)	769 nM (active)	–
